Assay [1] in a line: CCTE_Shafer_MEA_acute_interburst_interval_mean: CCTE's Neural Acute Assay for Mean Interburst Interval, Shafer Lab (AID 2284016).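 Also: percent change of mean interburst interval versus each well's own pre-dose baseline; curves fitted for decrease in interburst interval relative to DMSO.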 In outline: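 Primary rat cortical neurons on 16-electrode MEA wells were recorded 40 min at baseline on DIV 13 or 15, then 40 min after compound (0.03-40 uM), at 37 C. Value is percent change in mean interburst interval per well, DMSO as negative control.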

A short description of assay [2]: CCTE_Shafer_MEA_acute_burst_percentage_std: CCTE's Neural Acute Assay for Standard Deviation of Burst Percentage, Shafer Lab (AID 2284018).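 Also: fitted in the negative direction so actives lower burst percentage SD.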 The gist of the method:
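Value is percent change from baseline in the across-electrode SD of spikes-in-bursts percentage, wells with >/= 10 active electrodes. Acute 40-min exposure to 0.03-40 uM on DIV 13 or 15 rat cortical cultures, recorded at 37 C after 40-min baseline.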

Assay [3] is described as follows: CCTE_Shafer_MEA_acute_per_network_burst_spike_number_mean: CCTE's Neural Acute Assay for Average Number of Spikes in a Network Burst, Shafer Lab (AID 2284019).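 As to AC50: curve fitted for loss of signal so actives reduce spikes per network burst.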 The gist of the method: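 Percent change from baseline in mean spikes per network burst, spikes detected at 8x rms noise. Each compound at 0.03-40 uM in at least three wells of rat cortical cultures, recorded 40 min before and 40 min during exposure.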

A short description of assay [4]: CCTE_Shafer_MEA_acute_per_network_burst_spike_number_std: CCTE's Neural Acute Assay for Standard Deviation of Number of Spikes in a Network Burst, Shafer Lab (AID 2284020).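 Also: fitted for decrease in spike-number SD versus DMSO so actives lower it.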 In outline: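 Endpoint: percent change from 40 min baseline in standard deviation of spikes per network burst, after 40 min compound exposure (0.03-40 uM, 37 C). Cortical rat neurons on MEA at DIV 13 or 15; spikes detected at 8x rms noise, 300-5000 Hz band-pass.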

Assay [5] can be described thus: CCTE_Shafer_MEA_acute_network_burst_percentage: CCTE's Neural Acute Assay for Percentage of Network Bursts, Shafer Lab (AID 2284022).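 Also: curves fitted for loss so actives lower network burst percentage.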 The gist of the method: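 Network burst percentage (spikes in network bursts divided by total spikes) recorded at 37 C over 40 min baseline and 40 min after compound, 0.03-40 uM, in rat cortical cultures at DIV 13 or 15. Analysed as percent change from baseline versus DMSO.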

Assay [6] is described as follows: CCTE_Shafer_MEA_acute_cross_correlation_area: CCTE's Neural Acute Assay for Area of Cross Correlation, Shafer Lab (AID 2284024).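 Also: rat primary cortical neuron networks on 48-well MEA at DIV 13 or 15 with 40 min exposure; area under pooled inter-electrode spike cross-correlation near zero lag as percent change from own baseline; curves fitted for loss of cross-correlation area so actives lower synchrony.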 In outline: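 Percent change in well-wide cross-correlation area (window around zero lag) between 40 min baseline and 40 min post-compound recordings, 37 C; rat cortical cultures on MEA at DIV 13 or 15, dosed 0.03-40 uM, wells needing >/= 10 active electrodes.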

Assay [7] in a line: CCTE_Shafer_MEA_acute_synchrony_index: CCTE's Neural Acute Assay for Synchrony, Shafer Lab (AID 2284027).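 Also: network synchrony index of spontaneous spiking in primary rat cortical neurons on MEAs; fitted for loss of signal so actives lower synchrony relative to DMSO.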 In outline: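 Acute exposure of rat primary cortical neurons (DIV 13 or 15) at 0.03-40 uM. Synchrony index, 40 min before vs after, as % change relative to DMSO control.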
Assay [8] can be described thus: CCTE_Shafer_MEA_dev_per_burst_spike_percent: CCTE's Neural Network Formation Assay for Percent of Spikes in a Burst, Shafer Lab (AID 2284032).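 As to AC50: fitted as a decrease in burst spike percentage below DMSO baseline.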 In outline:
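Value is trapezoidal AUC over recordings on days 5, 7, 9 and 12 of the well-mean fraction of spikes falling in single-electrode bursts; rat cortical cultures exposed continuously from plating, treatment renewed DIV 5 and 9, fitted downward against DMSO.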

Assay [9] can be described thus: CCTE_Deisenroth_AIME_384WELL_CTox_Active: Cytotoxicity Assessment (CTOX) in CCTE's 384-well Estrogen Receptor Transactivation Assay with AIME metabolic competence (metabolism positive), Deisenroth Lab (AID 2284037; active = hit-call score of the fitted dose curve at least 0.9, where 1 is the maximum;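 also: chemicals first conditioned 2 h by alginate-bound induced rat liver S9 before cells; activity means signal loss indicating cell death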). The gist of the method: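 Cytotoxicity in VM7Luc4E2 breast cells, 24 hour, measured as protease-substrate fluorescence loss, after 2-hour metabolic conditioning with induced rat hepatic S9 in alginate microspheres. Concentrations 0.002 - 200 uM, 10 points, bidirectional fitting.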

Assay [10] can be described thus: CCTE_Deisenroth_AIME_384WELL_CTox_Inactive: Cytotoxicity Assessment (CTOX) in CCTE's 384-well Estrogen Receptor Transactivation Assay without AIME metabolic competence (metabolism negative), Deisenroth Lab (AID 2284039; active = hit-call score of the fitted dose curve at least 0.9, where 1 is the maximum;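 also: cell viability via live-cell protease substrate cleaved to fluorescent probe; cells exposed 24 h to medium preincubated 2 h with alginate-water beads without S9; loss of fluorescence signal means loss of viability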). The gist of the method:
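VM7Luc4E2 human breast cells received conditioned medium from a 2 h incubation of chemical with alginate-water microspheres (no S9), then were exposed 24 h. Viability was read as protease-substrate cleavage to a fluorescent probe; loss of signal was fitted bidirectionally over 0.002–200 uM.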

The nature of assay [11]: CCTE_Shafer_MEA_dev_burst_rate: CCTE's Neural Network Formation Assay for Burst Rate, Shafer Lab (AID 2284042).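 As to AC50: potency for loss of burst rate below DMSO control.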 In outline:
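Rat primary cortical cultures on PEI/laminin MEA; compound from plating, re-dosed at DIV 5, 9 media change. Single-electrode bursts/recording length, well mean of active electrodes; AUC over DIV 5–12 recordings; loss-of-signal vs DMSO.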

Assay [12] is described as follows: CCTE_Shafer_MEA_dev_bursting_electrodes_number: CCTE's Neural Network Formation Assay for Number of Bursting Electrodes, Shafer Lab (AID 2284043; active = hit-call score of the fitted dose curve at least 0.9, where 1 is the maximum;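 as to AC50: potency is for loss of bursting electrodes relative to DMSO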). The gist of the method:
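Number of electrodes reaching ≥1 burst every 2 min was recorded at DIV 5, 7, 9 and 12 and collapsed as trapezoidal area under the curve. Cultures were rat cortical neurons on MEA plates, dosed continuously from plating with medium and treatment refreshed on DIV 5 and 9.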

Assay [13] in a line: CCTE_Shafer_MEA_dev_per_burst_interspike_interval: CCTE's Neural Network Formation Assay for Burst Interspike Interval, Shafer Lab (AID 2284044).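 As to AC50: potency for a decrease of within-burst interspike interval below DMSO level.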 The gist of the method:
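Mean interspike interval within single-electrode bursts, averaged over bursting electrodes, from rat cortical cultures on MEA plates recorded on days 5, 7, 9 and 12. Continuous compound exposure from plating; trapezoidal AUC fitted downward relative to DMSO.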

Assay [14] is described as follows: CCTE_Shafer_MEA_dev_burst_duration_mean: CCTE's Neural Network Formation Assay for Mean Burst Duration, Shafer Lab (AID 2284045). The gist of the method: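 Mean single-electrode burst duration (first to last spike), averaged over bursting electrodes per well, then integrated as area-under-curve across recordings at days 5, 7, 9 and 12. Rat cortical cultures on MEAs, compound present from plating, refreshed at feeds.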

Assay [15] can be described thus: CCTE_Shafer_MEA_dev_interburst_interval_mean: CCTE's Neural Network Formation Assay for Mean Interburst Interval, Shafer Lab (AID 2284046).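 Also: well-mean interburst interval of bursting electrodes as AUC over four recording days; curve fitted for decrease in interburst interval relative to DMSO.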 In outline: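 Rat cortical neurons, 1.5 x 10^5 cells/well, 48-well MEA; compound from day 0 through DIV 12, media and treatment renewed DIV 5/9. Recordings DIV 5, 7, 9, 12; well-mean interburst interval → trapezoidal AUC, loss direction vs DMSO.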

Assay [16] is described as follows: CCTE_Shafer_MEA_dev_inter_network_spike_interval_mean: CCTE's Neural Network Formation Assay for Mean Inter-network Spike Interval, Shafer Lab (AID 2284047).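 As to AC50: potency for a decrease in mean inter-network spike interval below DMSO.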 In outline: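 Primary rat cortical neurons on PEI-coated 48-well MEAs (16 electrodes/well) were exposed from plating day 0 to DIV 12, with dosing renewed at DIV 5 and 9. Recordings at DIV 5, 7, 9, 12 were collapsed by trapezoidal AUC, loss-of-signal fit vs DMSO.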

The nature of assay [17]: CCTE_Shafer_MEA_dev_network_spike_number: CCTE's Neural Network Formation Assay for Number of Network Spikes, Shafer Lab (AID 2284048).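 Also: synchronized bursts across electrodes counted on days 5 7 9 12 and integrated as AUC.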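 As to AC50: fit as a loss of signal meaning fewer network spikes than DMSO.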 In outline: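 Number of network spikes (coordinated firing across electrodes) recorded on days 5, 7, 9 and 12 and summarised as area under the curve. Rat cortical cultures on MEA, continuous compound exposure with full medium/treatment exchange at DIV 5 and 9.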

Assay [18] can be described thus: CCTE_Shafer_MEA_dev_network_spike_peak: CCTE's Neural Network Formation Assay for Mean Number of Electrodes in Network Spike, Shafer Lab (AID 2284049).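 As to AC50: fitted for loss of signal meaning fewer electrodes in network spikes than DMSO.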 In outline:
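Rat cortical primary culture, 1.5 x 10^5 cells/well, 48-well MEA (16 electrodes/well). Dosing day 0 through DIV 12, full media/compound exchange DIV 5, 9. AxIS adaptive spike detection; AUC over days 5/7/9/12; loss-of-signal vs DMSO.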

For assay [19], the target named is Estrogen receptor (Homo sapiens) (UniProt P03372). As to the kind of experiment: CCTE_Deisenroth_AIME_384WELL_LUC_Active: CCTE's 384-well Estrogen Receptor Transactivation Assay with AIME metabolic competence (ERTA luciferase; metabolism positive), Deisenroth Lab (AID 2284030; active = hit-call score of the fitted dose curve at least 0.9, where 1 is the maximum). In outline:
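VM7Luc4E2 breast cells were given, for 24 hours, medium pre-incubated for 2 hours with parent chemical (0.002-200 uM, 10 concentrations) and alginate-encapsulated phenobarbital/beta-naphthoflavone-induced rat hepatic S9. Luciferase gain of signal was fitted against 17beta-estradiol; n=4 or more.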

Assay [20] shares this target. As to the kind of experiment: CCTE_Deisenroth_AIME_384WELL_LUC_Shift: CCTE's 384-well Estrogen Receptor Transactivation Assay with AIME metabolic competence data shift (ERTA luciferase; difference in metabolism positive and negative), Deisenroth Lab (AID 2284041).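 Also: shift is response with S9 minus without S9 so positive means metabolism raised ER signal.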 The gist of the method:
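Test chemicals (0.002–200 uM, 10-point) were pre-incubated 2 h with alginate microspheres containing phenobarbital/beta-naphthoflavone-induced male Sprague Dawley rat liver S9 or water, then medium was transferred to VM7Luc4E2 cells for 24 h luciferase readout; shift = S9-positive minus S9-negative normalized response.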

Records with an inconclusive call do not appear. A structure can be active in one record and inactive in another. The source made the active and inactive calls. The calls were made as follows, unless noted: active = hit-call score of the fitted dose curve at least 0.9, where 1 is the maximum; inactive = score below 0.9.

In general, AC50 refers to the midpoint of the concentration-response curve, whichever way the signal moves.

Sequence of Estrogen receptor (Homo sapiens) (P03372 whole entry, looked up): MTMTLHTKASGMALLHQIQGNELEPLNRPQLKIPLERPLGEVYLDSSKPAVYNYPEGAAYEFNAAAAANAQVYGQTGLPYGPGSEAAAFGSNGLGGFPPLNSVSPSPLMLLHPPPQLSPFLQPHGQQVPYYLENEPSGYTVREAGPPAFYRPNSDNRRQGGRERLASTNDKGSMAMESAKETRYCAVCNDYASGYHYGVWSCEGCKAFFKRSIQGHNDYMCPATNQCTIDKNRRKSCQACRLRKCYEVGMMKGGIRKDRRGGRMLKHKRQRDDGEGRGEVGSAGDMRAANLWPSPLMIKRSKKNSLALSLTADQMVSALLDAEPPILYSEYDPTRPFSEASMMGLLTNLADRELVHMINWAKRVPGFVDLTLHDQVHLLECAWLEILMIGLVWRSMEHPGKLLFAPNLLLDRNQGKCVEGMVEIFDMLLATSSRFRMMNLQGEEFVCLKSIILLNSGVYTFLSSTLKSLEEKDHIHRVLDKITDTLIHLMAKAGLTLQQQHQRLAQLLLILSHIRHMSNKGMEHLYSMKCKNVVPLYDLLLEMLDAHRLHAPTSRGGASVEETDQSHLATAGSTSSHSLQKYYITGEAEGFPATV

Consider `CCCN(CCOc1c(Cl)cc(Cl)cc1Cl)C(=O)n1ccnc1`, for which the outcome in assay [1], in assay [2], in [5], in assay [6] and in [7] was inactive. Also, the concentration at half-maximal activity (AC50) in [3] was 33.6 µM (active); in [4], 32.6 µM (active).
With `O=C(O)C(F)(F)C(F)(F)C(F)(F)C(F)(F)C(F)(F)C(F)(F)C(F)(F)F`, the result in assay [8], in assay [9], in assay [10], in [11], in [12] and in [13] was inactive. Also, the compound was called inactive in assay [14], in [15], in [16], in assay [17] and in assay [18]. For the same compound, the half-maximal activity concentration (AC50) in assay [18] is 13.9 µM (active).
As to `CC1(c2ccc(Oc3ccccc3)cc2)OC(=O)N(Nc2ccccc2)C1=O` (stereo not drawn), the half-maximal activity concentration (AC50) in assay [8] is 4.72 µM (active); in [11] it was 7.84 µM (active); in assay [12] it was 4.99 µM (active); in assay [13], 7.68 µM (active); in [15], 4.55 µM (active); in assay [16], 3.1 µM (active). In addition, the AC50 in assay [17] is 3.39 µM (active); in assay [18], 5.73 µM (active). Besides, the result in assay [14] was inactive.
As to `O=[N+]([O-])/N=C1\NCCN1Cc1ccc(Cl)nc1`, the compound was classed as inactive in [1], in assay [2], in [3], in [4], in [5] and in assay [6]. In addition, the call in assay [7], in assay [8], in [11], in assay [12], in [13] and in assay [14] was inactive. Moreover, the outcome in assay [15], in assay [16], in assay [17] and in [18] was inactive.
For the compound `CCCN(CCC)c1c([N+](=O)[O-])cc(C(F)(F)F)cc1[N+](=O)[O-]`, the figures for the concentration at half-maximal activity (AC50) in assay [1], in [2] and in [5] were 4.23 µM (active), 20 µM (active) and 20 µM (active), respectively. The compound was called inactive in assay [3], in [4], in assay [6], in [7], in [19] and in assay [20].
Take `C[C@H]1[C@H](c2ccc(Cl)cc2)SC(=O)N1C(=O)NC1CCCCC1`: the concentration at half-maximal activity (AC50) is 28.7 µM (active) in assay [1]; 28.4 µM (active) in assay [2]; 9.24 µM (active) in assay [3]; 20 µM (active) in assay [4]; 20 µM (active) in assay [7]. The result in [5], in assay [6], in assay [19], in assay [9], in assay [10] and in assay [20] was inactive.
Consider `CCOCN(C(=O)CCl)c1c(C)cccc1CC`, for which the compound was called inactive in assay [9] and in [20].
On to `OCCOc1ccccc1`, for which the half-maximal activity concentration (AC50) was 34 µM (active) in assay [19] and 23.8 µM (active) in assay [20]. For the same compound, the call in assay [9] and in assay [10] was inactive.
Turning to `O=S(=O)(O)C(F)(F)C(F)(F)C(F)(F)C(F)(F)C(F)(F)C(F)(F)C(F)(F)C(F)(F)F`, the compound was classed as inactive in assay [1], in assay [2], in assay [3], in assay [4], in [5] and in assay [6]. The result in assay [7], in assay [8], in assay [11], in [12], in assay [13] and in assay [14] was inactive. Besides, the compound was classed as inactive in assay [15], in [16], in [17] and in [18]. The AC50 in [8] was 77.9 µM (active); in assay [10], 100 µM (active); in [11], 3.81 µM (active); in assay [12], 43.1 µM (active); in assay [18], 50 µM (active).
On to `O=C1c2ccccc2C(=O)N1SC(Cl)(Cl)Cl`, for which the call in assay [1], in [2], in [3], in [4], in assay [6] and in [7] was inactive. Also, in assay [5], the AC50 is 28.8 µM (active).

Values taken from PubChem BioAssay (EPA / NIEHS).
